# Laboratory results as given in the supplement of paper PMC3342239.
# Counter-ions that a name gives are not always drawn.
# System: Saccharomyces cerevisiae
# Experiment: fraction of cells in G1 phase (DNA content, flow cytometry); higher = more cells with unreplicated DNA (G1 delay)
# Settings: temperature: 30 C, YPD
# Procedure, shortened: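 S. cerevisiae grown in YPD at 30°C was exposed to library drugs. In one setup, overnight sensitized JTY2953 cultures were diluted 1∶200, given a final 20 µg/ml and fixed after 6–7 h, while other runs dosed dividing JTY2953 with fixation 6 h later or BY4741 with fixation 4.33 h later. Cells were ethanol-fixed, stained with SYTOX Green and analysed by flow cytometry at 10,000 events. The G1 fraction is the area of the Dean-Jett-Fox G1 peak divided by the summed G1 and G2/M areas.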
# [1] = JTY2953 pdr5 snq2 (sensitized), drug added to: cultures diluted from stationary phase, 6-7 h
# [2] = JTY2953 pdr5 snq2 (sensitized), drug added to: actively dividing cells, 6 h
# [3] = BY4741 PDR5+ SNQ2+, drug added to: actively dividing cells, 4.33 h
smiles,measurement,setting,value
CO[C@H]1/C=C/O[C@@]2(C)Oc3c(C)c(O)c4c(O)c(cc(O)c4c3C2=O)NC(=O)/C(C)=C\C=C\[C@H](C)[C@H](O)[C@@H](C)[C@@H](O)[C@@H](C)[C@H](OC(C)=O)[C@@H]1C [Rifamycin sv] (28.7035 µM),fraction of cells in G1 phase,[1],0.477
COCCc1ccc(OCC(O)CNC(C)C)cc1 (centres undefined) [Metoprolol tartrate] (74.8023 µM),fraction of cells in G1 phase,[1],0.491
C[N+](C)(C)CCOC(N)=O [Carbamylcholine Cl] (135.871 µM),fraction of cells in G1 phase,[1],0.506
CCCCC[C@H](O)/C=C/[C@H]1[C@H](O)CC(=O)[C@@H]1CCCCCCC(=O)O [Alprostadil] (56.4189 µM),fraction of cells in G1 phase,[1],0.447
Cc1ncc([N+](=O)[O-])n1CCO [Metronidazole] (116.852 µM),fraction of cells in G1 phase,[1],0.422
CCCOc1ccccc1-c1nc2[nH]nnc2c(=O)[nH]1 [Zaprinast] (73.7243 µM),fraction of cells in G1 phase,[1],0.482
O=C(O)COCCN1CCN(C(c2ccccc2)c2ccc(Cl)cc2)CC1 (centres undefined) [Cetirizine 2HCl] (43.3088 µM),fraction of cells in G1 phase,[1],0.492
Cc1scc2c1N(C(=O)CN1CCN(C)CC1)c1ccccc1NC2=O [Telenzepine 2HCl] (53.9845 µM),fraction of cells in G1 phase,[1],0.498
CN1CCN(CC(=O)N2c3ccccc3C(=O)Nc3cccnc32)CC1 [Pirenzepine 2HCl] (56.9133 µM),fraction of cells in G1 phase,[1],0.534
CC(=O)O[C@H]1C[C@@H]2CC[C@@H]3[C@H](CC[C@@]4(C)[C@H]3C[C@H]([N+]3(C)CCCCC3)[C@@H]4OC(C)=O)[C@@]2(C)C[C@@H]1N1CCCCC1 [Vecuronium Br] (35.8523 µM),fraction of cells in G1 phase,[1],0.478
CC1(C)S[C@@H]2[C@H](NC(=O)[C@H](N)c3ccccc3)C(=O)N2[C@H]1C(=O)O [Ampicillin trihydrate] (57.2391 µM),fraction of cells in G1 phase,[1],0.497
O=C(O)c1cc(/N=N/c2ccc(S(=O)(=O)Nc3ccccn3)cc2)ccc1O [Sulfasalazine] (50.2008 µM),fraction of cells in G1 phase,[1],0.517
CO[C@@H]1[C@@H](OC(N)=O)[C@@H](O)[C@H](Oc2ccc3c(O)c(NC(=O)c4ccc(O)c(CC=C(C)C)c4)c(=O)oc3c2C)OC1(C)C [Novobiocin Na] (32.6456 µM),fraction of cells in G1 phase,[1],0.513
NS(=O)(=O)c1cc2c(cc1Cl)NC(C(Cl)Cl)NS2(=O)=O (centres undefined) [Trichloromethiazide] (52.5406 µM),fraction of cells in G1 phase,[1],0.494
"C[C@H](CCC(=O)NCCS(=O)(=O)O)[C@H]1CC[C@H]2[C@@H]3[C@H](O)C[C@@H]4C[C@H](O)CC[C@]4(C)[C@H]3C[C@H](O)[C@]12C [Taurocholic acid, sodium salt hydrate] (38.7811 µM)",fraction of cells in G1 phase,[1],0.491
CCCCc1ncc(/C=C(\Cc2cccs2)C(=O)O)n1Cc1ccc(C(=O)O)cc1 [Eprosartan] (47.1117 µM),fraction of cells in G1 phase,[1],0.493
N=c1ccn2c(n1)O[C@H]1[C@H](O)[C@@H](CO)O[C@H]12 [Cyclocytidine HCl] (88.8077 µM),fraction of cells in G1 phase,[1],0.484
COc1cc(C)c(/C=C/C(C)=C/C=C/C(C)=C/C(=O)O)c(C)c1C [Acitretin] (61.2745 µM),fraction of cells in G1 phase,[1],0.563
C[C@@H]1CCC[C@H](C)N1NC(=O)c1ccc(Cl)c(S(N)(=O)=O)c1 [Clopamide] (57.8284 µM),fraction of cells in G1 phase,[1],0.525
CC(C)(Oc1ccc(CCNC(=O)c2ccc(Cl)cc2)cc1)C(=O)O [Bezafibrate] (55.2748 µM),fraction of cells in G1 phase,[1],0.517
CC(C)NCC(O)c1ccc(NS(C)(=O)=O)cc1 (centres undefined) [Sotalol HCl] (73.4298 µM),fraction of cells in G1 phase,[1],0.535
C=CC[N+]1([C@H]2C[C@H]3[C@@H]4CC[C@H]5C[C@H](O)[C@@H](N6CCOCC6)C[C@]5(C)[C@H]4CC[C@]3(C)[C@H]2OC(C)=O)CCCC1 [Rocuronium bromide] (37.7508 µM),fraction of cells in G1 phase,[1],0.479
COc1ccc2c(c1)c(CC(=O)OCC(=O)O)c(C)n2C(=O)c1ccc(Cl)cc1 [Acemetacin] (48.0961 µM),fraction of cells in G1 phase,[1],0.489
CN1CCC(=C2c3ccccc3CC(=O)c3sccc32)CC1 [Ketotifen fumarate] (64.6343 µM),fraction of cells in G1 phase,[1],0.496
CO[C@H]1/C=C/O[C@@]2(C)Oc3c(C)c(O)c4c(O)c(c(/C=N/N5CCN(C)CC5)c(O)c4c3C2=O)NC(=O)/C(C)=C\C=C\[C@H](C)[C@H](O)[C@@H](C)[C@@H](O)[C@@H](C)[C@H](OC(C)=O)[C@@H]1C [Rifampicin] (24.3025 µM),fraction of cells in G1 phase,[1],0.502
O=P(O)(O)C(Cl)(Cl)P(=O)(O)O [Clodronate disodium] (81.6683 µM),fraction of cells in G1 phase,[1],0.505
CC(C)CN(C[C@@H](O)[C@H](Cc1ccccc1)NC(=O)O[C@H]1CCOC1)S(=O)(=O)c1ccc(N)cc1 [Amprenavir] (39.554 µM),fraction of cells in G1 phase,[1],0.472
Cc1cc(C(C)(C)C)c(O)c(C)c1CC1=NCCN1 [Oxymetazoline HCl] (76.8101 µM),fraction of cells in G1 phase,[1],0.511
Clc1ccc(CO/N=C(\Cn2ccnc2)c2ccc(Cl)cc2Cl)c(Cl)c1 [Oxiconazole nitrate] (46.6053 µM),fraction of cells in G1 phase,[2],0.397
same,fraction of cells in G1 phase,[1],0.853
CCC(C)(C)c1ccc(CC(C)CN2C[C@@H](C)O[C@@H](C)C2)cc1 (some centres undefined) [Amorolfine] (62.9883 µM),fraction of cells in G1 phase,[2],0.367
same,fraction of cells in G1 phase,[1],0.841
C[C@@H]1CN(c2c(F)c(N)c3c(=O)c(C(=O)O)cn(C4CC4)c3c2F)C[C@H](C)N1 [Sparfloxacin] (50.9672 µM),fraction of cells in G1 phase,[3],0.46
same,fraction of cells in G1 phase,[1],0.366
CO[C@H]1C[C@@H]2CC[C@@H](C)[C@@](O)(O2)C(=O)C(=O)N2CCCC[C@H]2C(=O)O[C@H]([C@H](C)C[C@@H]2CC[C@@H](O)[C@H](OC)C2)CC(=O)[C@H](C)/C=C(\C)[C@@H](O)[C@@H](OC)C(=O)[C@H](C)C[C@H](C)/C=C/C=C/C=C/1C [Rapamycin] (21.8771 µM),fraction of cells in G1 phase,[3],0.625
same,fraction of cells in G1 phase,[2],0.788
same,fraction of cells in G1 phase,[1],0.701
CC1CCc2c(N3CCC(O)CC3)c(F)cc3c(=O)c(C(=O)O)cn1c23 (centres undefined) [Nadifloxacin] (55.4956 µM),fraction of cells in G1 phase,[3],0.43
same,fraction of cells in G1 phase,[1],0.281
